Screening data as filed in PubChem BioAssay.
Tg IFNy HTS: inhibitors of Toxoplasma gondii growth with IFN-gamma; Toxoplasma gondii growth in IFN-gamma-treated host cells; active compounds read low; activity change, negative = inhibition, % (test concentration not listed); actives 3.8% (n = 69,000); AID 1259416; in the data active = activity change below about -70%, passing the limit was not always enough;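 also: host cells are HeLa cells infected with Toxoplasma gondii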
Numbers without * were called inactive; i = inactive; ! = not confirmed by another sample. Only a selection was taken, and hits are over-represented in it overall.

SMILES	Tg IFNy HTS
c1cncc(CN(CCCN2CCOCC2)Cc2cccc3cccnc23)c1	6
COC(=O)[C@@H]1C[C@@H](N(C)C)CN1C/C=C/c1ccco1	-32
Cc1ccc(S(=O)(=O)Nc2ccc3c(c2)C(=O)N([C@H](C)CO)C[C@H](C)[C@@H](CN(C)S(=O)(=O)c2cccs2)OCCCC[C@H](C)O3)cc1	-122*
CN(C)C[C@@]12COC[C@@H]1CN(C(=O)COC1CCCC1)C2	0
O=C(NCc1ccc(N2CCOCC2)cc1)c1cc(F)cc2c1OCOC2	-16
O=C(Cn1ncc2c(N3CCCC3)ncnc21)NCc1ccncc1	-35
O=C(Nc1ccc(OCc2ccccc2F)cc1)c1ccc(-n2cnnc2)cc1	34
CCn1c(=O)/c(=C2/Sc3ccc(OC)cc3N2C)s/c1=C1/C(=O)N(C)C(=S)N1C	-78*
COCc1cncc2c1CCN(C(=O)c1ccc[nH]1)C2	-66
O=C(NCc1ccc2c(c1)OCO2)c1cncc(NS(=O)(=O)c2ccccc2)c1	34
CCc1[nH]c2ccc(CNc3cc(COC)ncn3)cc2c1C	-78*
CCOC(=O)c1cccnc1-c1cccc(NC(C)=O)c1	13
OCCOCCN1CCN(C2=Nc3ccccc3Sc3ccccc32)CC1	-4
Cc1ccc(-n2cnc3cc(NS(=O)(=O)c4ccc(C)cc4)ccc32)cc1	-1
CNC(=O)c1ccc(-c2nc(CN3CCN(S(C)(=O)=O)CC3)c(C)o2)cc1	-8
CNC(=O)c1cccc2cc(Oc3ccnc4cc(OCC5(N)CC5)c(OC)cc34)ccc12	-8
O=C(Nc1ncc(Cc2cccc3ccccc23)s1)c1ccc(Cl)cc1	-101*
Cc1ccc(C)c(NC(=O)C(=O)NCCc2csc(-c3cccc(F)c3)n2)c1	-101*
CC(C)(C)n1nc(-c2ccc(Cl)cc2)c2c(N)ncnc21	-90*
COc1ccc(-c2csc(NC(=O)c3ccccc3C)n2)cc1	-7
CC1CCN(c2ncnc3c2cnn3CC(=O)Nc2ccc(OC(F)(F)F)cc2)CC1	-33
CCn1c(-c2cc(NC(=O)c3cnccn3)n[nH]2)cc2ccc(OC)cc21	-103*
CC1NCCn2c(COCc3ccccn3)cnc21 (stereo not drawn)	-83*
C=CCc1ccccc1OCCN(C)C(=O)C(C)C	7
COc1cc2cc(CNc3ccc(N4CCN(C)CC4)cc3)c(=O)[nH]c2cc1OC	-18
SMILES	Tg IFNy HTS
CCc1nc2ccccc2n1CCC(=O)N1CCN2C(=O)CNC(=O)C2C1 (stereo not drawn)	52
C1=C/COCc2cc(ccc2OCCN2CCCC2)Nc2nccc(n2)-c2cccc(c2)COC/1	-85*
O=S(=O)(c1ccccc1)N1CCC2(CCCN2Cc2cccc(F)c2)C1 (stereo not drawn)	9
CCN1C(=O)CCc2cc(NS(=O)(=O)c3cc(F)ccc3F)ccc21	53
CCC1CN(C(=O)c2ccc(N3CCOCC3)nc2)CCN1C(C)C (stereo not drawn)	33
CCN1CCCC1CN(Cc1ccc(NC(C)=O)cc1)Cc1ccccn1 (stereo not drawn)	24
O=C(CN1CCN(CC2CCCO2)CC1)NCCc1ccc(Cl)cc1 (stereo not drawn)	8
Cc1ccc(C2(c3noc(Cn4cc(CCO)cn4)n3)CCCC2)cc1	-42
CC1(C)Cc2cc(CN3CCCC3c3ccc(C(=O)N4CCOCC4)cn3)ccc2O1 (stereo not drawn)	29
O=C(CN1C(=O)CCc2cc(S(=O)(=O)N3CCCC3)ccc21)NCc1ccccc1	-2
CSc1scc(-c2ccc(Cl)cc2)c1C#N	-91*
COc1cc(Nc2ccnc3cc(Cl)ccc23)c(C(=O)O)cc1OC	-3
CCN1CCN(CCNC(=O)c2csc(-c3ccc(N4CCCC4)nc3)n2)CC1	-81*
CN1C(=O)c2cc(NC(=O)c3cccc(F)c3)ccc2OC[C@H]2O[C@@H](CC(=O)NCC3CCCCC3)CC[C@H]21	-77*!
COc1cccc2c1OCCCN(C(=O)c1ccc(C#CC(C)(C)O)o1)C2	1
O=C(Nc1ccccc1)Nc1nc(=O)c2ccccc2s1	143
CCS(=O)(=O)N1C[C@H](OCc2csc(C)n2)[C@@H]2COC[C@@H]21	-66
CN(C)CCO[C@@H]1C[C@@H]2CN(S(=O)(=O)c3cn(C)cn3)CCN2C1	30
O=C(c1ccccc1)N1CCc2c([nH]c3ccccc23)C1c1cccnc1 (stereo not drawn)	85
CCc1ccc(NS(=O)(=O)c2cc3c4c(c2)CCN4C(=O)CC3)cc1	-5
COCCN1C[C@H]2[C@H](OC)CCN(C(=O)c3cc(C4CC4)on3)[C@H]2C1	2
CS(=O)(=O)N1CCO[C@H]2[C@@H](Oc3ccccn3)CC[C@H]21	-59
NC(=O)c1nc(C2=Cc3ccccc3OC2)nc2c1[nH]c(=O)n2CCc1ccccc1	-25
Cc1ccc(CNC(=O)c2nnn(Cc3nc(-c4ccc(C)cc4)oc3C)c2C)cc1	-94*
